Laboratory results as given in PubChem BioAssay AID1671190 (National Center for Advancing Translational Sciences (NCATS), 2021).
Screen size: about 580,000 compounds; about 6,100 (1.1%) were called active. Where a call stands in place of a potency, no number is given. Not shown: some 15% with an inconclusive outcome. The call rests on the fitted dose curve; in most records, active means well fitted inhibition curve with a large enough effect; inconclusive means small, poorly fitted or top-dose-only effect, or another doubt; inactive means no such curve, though single readings can be large or run the other way. The full list was thinned out, with actives kept by preference.

Each compound was assayed against Polyunsaturated fatty acid lipoxygenase ALOX12 (Homo sapiens) (UniProt P18054) (assay: Primary qHTS assay for inhibitors of human arachidonate 12S-lipoxygenase (ALOX12): Round 2). Conditions: purified 12hLO, xylenol orange hydroperoxide absorbance; series mostly up to 108 µM.
Procedure, shortened: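 Hydroperoxide product was detected by ferrous iron/xylenol orange as the 573 to 405 nm absorbance ratio. Arachidonic acid at 40 uM (final) was turned over for 30 min at room temperature by 150 nM human 12hLO, pH 7.0 Hepes buffer, after 15 min compound preincubation.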
Potency means the concentration at half of the fitted maximal effect.

Polyunsaturated fatty acid lipoxygenase ALOX12 (Homo sapiens), sequence (P18054 whole entry, looked up): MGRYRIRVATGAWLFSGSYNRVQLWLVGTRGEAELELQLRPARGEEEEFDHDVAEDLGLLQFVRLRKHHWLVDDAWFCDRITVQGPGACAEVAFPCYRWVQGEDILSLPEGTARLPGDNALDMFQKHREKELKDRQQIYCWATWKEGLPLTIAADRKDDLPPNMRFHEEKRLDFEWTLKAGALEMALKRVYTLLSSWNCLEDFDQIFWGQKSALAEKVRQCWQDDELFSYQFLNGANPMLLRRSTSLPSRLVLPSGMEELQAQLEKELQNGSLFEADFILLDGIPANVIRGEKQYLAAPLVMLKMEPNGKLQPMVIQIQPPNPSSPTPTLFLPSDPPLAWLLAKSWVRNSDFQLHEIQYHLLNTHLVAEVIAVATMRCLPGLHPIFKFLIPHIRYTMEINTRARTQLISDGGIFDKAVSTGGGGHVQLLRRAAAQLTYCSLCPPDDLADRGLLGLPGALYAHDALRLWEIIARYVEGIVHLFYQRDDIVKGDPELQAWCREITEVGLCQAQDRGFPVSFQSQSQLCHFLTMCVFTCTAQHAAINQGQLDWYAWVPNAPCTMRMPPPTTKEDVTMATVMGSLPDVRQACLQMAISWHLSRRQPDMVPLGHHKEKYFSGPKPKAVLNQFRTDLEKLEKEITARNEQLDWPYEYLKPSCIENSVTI

Compound	Potency	activity change, negative = inhibition
O=C(Cc1csc(-c2ccccc2Cl)n1)Nc1nccs1	inactive	
Cc1cnc(C)n1CCN	inactive	
O=c1cc(-c2ccccc2)n2c(SCc3ccccc3)nnc2[nH]1	inactive	
CCCCc1c(C)nc2c(C)cccc2c1SCC(=O)O	inactive	
Cc1ccccc1N1CCN(S(=O)(=O)c2ccc3ccccc3c2)CC1	inactive	
N#CC1(NC(=O)COC(=O)Cc2n[nH]c(=O)c3ccccc23)CCCCC1	inactive	
CCOC(=O)N1CCN(Cc2nc3c(c(=O)[nH]c(=O)n3C)n2Cc2ccc(F)cc2)CC1	inactive	
COc1ccc2[nH]cc(CCNC(=O)CNc3nc(Cl)nc4nc[nH]c34)c2c1	inactive	
CC(=O)N(c1ccc2oc(=O)sc2c1)S(=O)(=O)c1ccc(C)cc1	8.91 µM (active)	
CN(C(=O)CN1CCN(c2cc(-c3ccc(OCc4ccccc4)cc3)ncn2)CC1)c1ccccc1	10 µM (active)	
Cc1ccc(-c2csc(-c3cc4c([nH]c3=O)CC(c3ccco3)CC4=O)n2)cc1 (centres undefined)	2.24 µM (active)	
CCCOc1ccc(-c2nc(C#N)c(N3CCN(C(=O)c4ccco4)CC3)o2)cc1	inactive	
C[C@@H](NC(=O)COc1ccccc1)c1c(-c2ccc(F)cc2)noc1C(=O)O		10.6% [at 176 µM] (inactive)
CCCNC(=O)C1(C)CCCN(Cc2cccc(C(F)(F)F)c2)C1 (centres undefined)	inactive	
Cc1cc(C)cc(C(=O)NC2C(=O)N3C(C(=O)O)=C(CSc4nnc(C)s4)CSC23)c1 (centres undefined)	39.8 µM (active)	
CS(=O)(=O)c1ccc(C(=O)NNC(=O)c2cccs2)cc1	inactive	
COc1ccc(C)cc1NC(=O)C(C)N1CCN(S(=O)(=O)Cc2ccccc2)CC1 (centres undefined)	inactive	
Cc1ccc(NC(=O)CCC2CCCC2)c(C)c1	inactive	
C[C@@H](NC(=O)c1cccnc1)c1c(-c2ccc(F)cc2)noc1C(=O)O	39.8 µM (active)	
CN1CCN(C(=O)c2cccc(C(F)(F)F)c2)CC1	inactive	
COc1ccc(N2C(=O)CC(Nc3ccc(F)cc3)C2=O)c([N+](=O)[O-])c1 (centres undefined)	inactive	
Cc1[nH]n(C)c(=O)c1N=Nc1ccc(S(C)(=O)=O)cc1	6.31 µM (active)	
COc1ccc(-c2cn(-c3ccc(OC)cc3)c(=S)[nH]2)cc1	25.1 µM (active)	
Cc1c(NC(=S)NC(=O)CCc2ccccc2)c(=O)n(-c2ccccc2)n1C	inactive	
CCC1(C)Cc2c(sc3nnn(CC(=O)Nc4ccc(Cl)cc4)c(=O)c23)CO1 (centres undefined)	inactive	
COC(=O)c1ccc(CNC(=O)Cn2cc(C)c(=O)[nH]c2=O)cc1	inactive	

Compound	Potency	activity change, negative = inhibition
CCOC(=O)c1cc(NCc2c(Cl)cccc2Cl)ccc1N1CCOCC1	inactive	
Oc1ccccc1CN1C[C@H](O)C[C@H]1c1nc(Cc2ccc(F)cc2Cl)no1	inactive	
Cc1ccc(/C=C/C(=O)/C=C/c2ccc(C)cc2)cc1	inactive	
CCOC(=O)C1=C(C)NC(=O)NC1c1ccc(C(=O)OC)cc1 (centres undefined)	inactive	
O=C(c1n[nH]c2c1CCCC2)N1CCC2(CC1)NC(=O)N(c1ccc(F)cc1)N2	1.41 µM (active)	
O=C(Nc1ccc2c(c1)CCC2)c1cc2c(s1)CN(C1CC1)C2	inactive	
CN(C)C(=O)c1ccc(OCc2coc(-c3ccccc3)n2)cc1	inactive	
Cc1cc2nc(/C(C#N)=C\c3ccc(OCc4ccc(F)cc4)cc3)[nH]c2cc1C	inactive	
COc1ccc(N2CCN(C(=O)CCNC(=O)c3ccc(Br)cc3)CC2)cc1	inactive	
COc1ccc2c(c1)CCc1c-2n[nH]c1C(=O)N1CCC(c2noc(COc3ccc(C)cc3)n2)CC1	inactive	
CN1Cc2ncnc(NCc3cccs3)c2CN(c2ccccc2)C1=O	inactive	
CCCCc1noc(CSc2cc(C(N)=O)c3ccccc3n2)n1	inactive	
O=C(O)c1ccc2nc[nH]c2c1	inactive	
COC(=O)CNC(=O)c1cc2sccc2n1Cc1ccccc1	inactive	
CCc1ccc(N2CC(O)=C(c3nc4ccccc4c(=O)[nH]3)C2=N)cc1	inactive	
C=CCN(C)C(=O)C[C@@H]1c2nc(NC(=O)c3ccc(C(C)(C)C)cc3)sc2C[C@@H]2[C@](C)(CO)[C@H](O)CC[C@]21C	inactive	
COc1ccc(OC)c(CNC(=O)c2cc3c(s2)-c2c(C)cccc2OC3)c1	inactive	
O=S1(=O)CC(N2CCSCC2)CN1Cc1cn(Cc2cccc(Cl)c2)nn1 (centres undefined)	inactive	
Cc1ccccc1N/C(SCc1ccc(Cl)cc1)=C(/C#N)C(N)=O	20 µM (active)	
Cc1c(Cl)cccc1NC(=S)NCCSc1ccc(Cl)cc1	inactive	
CC(C)(C)c1ccc(/C=C/C(=O)NC2CCS(=O)(=O)C2)cc1 (centres undefined)	inactive	
CCN1CCC(O)(/C=C/c2ccc(C)cc2)C(C(=O)/C=C/c2ccc(C)cc2)C1 (centres undefined)	50.1 µM (active)	
Cc1ccc(Nc2nnc(SCC(=O)c3ccc(Cl)s3)s2)cc1C	inactive	
COc1cccc(C(=O)Nc2ccc3oc(C)nc3c2)c1	inactive	
COC(=O)c1ccc(C(=O)OC(C)C(=O)C23CC4CC(CC(C4)C2)C3)cc1 (centres undefined)	inactive	
COc1cccc(-c2cn3c(n2)NCCC3)c1	inactive	

Compound	Potency	activity change, negative = inhibition
CCN(CC)C(=O)Oc1ccc2c(C)c(-c3ccc(OC)cc3)c(=O)oc2c1	inactive	
Cc1ccc(C(=O)NC(c2ccc3c(c2)OCCCO3)C(C)C)cn1 (centres undefined)	inactive	
CC(C)CC1CCCN1 (centres undefined)	inactive	
CCN(CC)S(=O)(=O)c1ccc(-c2csc(-c3ccc(OC)c(OC)c3)n2)cc1	inactive	
COc1cccc(CC(=O)N2CCC3(CC2)N=C(c2ccc(Cl)cc2)NO3)c1	inactive	
Cc1ccc(-c2cc(N3CCCN(C(=O)COc4ccccc4)CC3)n[nH]2)cc1C	inactive	
C=CCNc1nc(Nc2ccc(Cl)cc2)nc(OC)n1	39.8 µM (active)	
CC(NC(=O)CSc1ccc(F)c(F)c1)c1nc2ccccc2[nH]1 (centres undefined)	inactive	
COc1cccc(C2C(C#N)=C(N)OC3=C2S(=O)(=O)N(C)c2ccccc23)c1OC (centres undefined)	inactive	
O=C(Cc1ccc(Cl)cc1)NN=C1CCC(c2ccccc2)CC1 (centres undefined)	inactive	
CCOC(=O)c1cccc(NC(=O)N2CC[C@@H](CC(=O)N(C)CC#N)[C@@H](CC)C2)c1		7.29% [at 176 µM] (inactive)
CC(C)OCC(=O)N1CCN(c2nc(-c3ccccc3)nc3c2CCC3)CC1	inactive	
CNC(=O)C(C)(C)N1CCC[C@H]1C(=O)N(C)Cc1ccccc1	inactive	
CC(=O)Nc1ccc(Cl)c(-c2nc3cc(C)ccc3o2)c1	inactive	
COc1c(I)cc(Br)cc1/C=C/C(=O)O	inactive	
Cc1nn(-c2ccc(C(C)C)cc2)c(C)c1[C@@H]1C=C[C@@H](NC(=S)NCC(C)C)C1	56.2 µM (active)	
N#CC1(Nc2ccc3c4c(cccc24)CC3)CCCCC1	31.6 µM (active)	
Cc1ccc(C(=O)c2ccc(N3CCN(C)CC3)c([N+](=O)[O-])c2)cc1	inactive	
O=C(O)c1ccc(S(=O)(=O)Nc2cc(F)ccc2OCC(F)(F)F)cc1	inactive	
Cc1oc(-c2nc(C#N)c(N3CCCCCC3)o2)cc1S(=O)(=O)N1CCCCC1	inactive	
Nc1ccc(-c2cc(C(=O)O)c3cc(Cl)ccc3n2)cc1	inactive	
O=C1NS(=O)(=O)c2ccccc21	12.6 µM (active)	
CCC(=O)N1c2ccccc2NC2=C(C(=O)CC(C)(C)C2)C1c1cc(OC)ccc1OC (centres undefined)	inactive	
COC(=O)C1=C(C)N(Cc2ccc(F)cc2)C(=S)NC1c1cccc(Cl)c1 (centres undefined)	39.8 µM (active)	
COc1ccccc1CNc1ncnc2ccc(-c3ccc4c(c3)OCO4)cc12	inactive	
NC(=O)[C@@H](Cc1ccccc1)NC(=O)C1=C[C@@H](NS(=O)(=O)c2cccc(C(F)(F)F)c2)[C@@H](O)[C@H](O)C1	inactive	

Compound	Potency	activity change, negative = inhibition
COc1ccc2c(C)c(CC(=O)NCCc3ccccc3)c(=O)oc2c1	inactive	
Fc1ccccc1N1CCN(c2nc(-c3cccnc3)nc3ccccc23)CC1	inactive	
O=C(COc1ccc2ccccc2c1)Nc1nc2n(n1)C(c1ccc(Cl)cc1)CC(=O)N2 (centres undefined)	inactive	
Cc1sc2ncnc(Sc3nnc(-c4ccccc4F)n3C)c2c1C	inactive	
C=CCOc1cccc(C2C(C(=O)c3ccc(C)o3)=C(O)C(=O)N2c2nnc(C)s2)c1 (centres undefined)	39.8 µM (active)	
Cc1cc(=O)oc2c(C)c(OC(C)C(=O)NCc3ccc(S(N)(=O)=O)cc3)ccc12 (centres undefined)	inactive	
O=C(COC(=O)c1cnccn1)Nc1ccc(Cl)cc1C(F)(F)F	10 µM (active)	
COc1ccc(-c2noc(CNC(=O)COc3cccc(C)c3C)n2)cc1OC	inactive	
O=[N+]([O-])c1cccc(-c2noc([C@@H]3C[C@@H](O)CN3Cc3cccnc3)n2)c1	inactive	
N#Cc1ccccc1Sc1ccccc1C(=O)OCC(=O)NC1CCCCC1	inactive	
Cc1ccc(NC(=O)CCC(=O)c2ccc(Br)cc2)cc1	inactive	
Cc1cc(C)nc(NS(=O)(=O)c2ccc(N/C=C\C(=O)c3cccs3)cc2)n1	inactive	
Cc1ccsc1C1C(C#N)=C(N)OC2=C1C(=O)CC(C)C2 (centres undefined)	inactive	
CC1(C)[C@H]2CC[C@@H](CNC(=O)c3ccccc3F)[C@@H]1C2	inactive	
Cc1ccc(-n2ccc(C=O)c2)c(C)c1	inactive	
O=c1cc2nc(-c3ccccc3)nc(SCCOc3ccc(Cl)cc3)n2[nH]1	inactive	
Cc1cccc(NC(=S)N2CCC(O)CC2)c1C	inactive	
CCCCc1c/c(=N\O)oc2cc3occ(C)c3cc12	17.8 µM (active)	
CC(=O)Nc1ccc(NC(=O)CSc2nnc(C3CC3)n2-c2ccccc2)cc1	inactive	
COC(=O)Cc1cc(=O)n(-c2nc3ccccc3s2)[nH]1	6.31 µM (active)	
CN(c1ccccc1)c1cc(=O)c2ccnc(NC3CCOCC3)c2o1	inactive	
CN(CC1CCOC1)C(=O)Nc1cc(F)c(F)c(F)c1 (centres undefined)	inactive	
C=CCNC(=S)/N=c1/ccccn1Cc1ccccc1	44.7 µM (active)	
O=C1COc2ccc(C(=O)COC(=O)c3nn(Cc4ccccc4)c(=O)c4ccccc34)cc2N1	inactive	
CC1(OC(=O)C2CCCC2)C(=O)C=C2C=C(c3ccc(C#N)cc3)OC=C2C1=O (centres undefined)	10 µM (active)	
COCCNC(=O)COc1ccc2c(C)cc(=O)oc2c1	inactive	
